# An excerpt weighted towards active compounds, which were near 7.8% of everything screened.
# VACV mCherry inh = vaccinia inhibition (mCherry reporter); AID 720579; Vaccinia virus mCherry reporter infection, fluorescence; 310,000 compounds, 0.63% hits; Potency, µM (highest dose often 36.5 µM), actives largely listed as inhibitors; calls by dose curve; tested in A549 cells; also: nearly all actives have a fitted effect of over 35% in size
# Lassa entry inh = Lassa virus entry inhibition; Lassa virus pseudotype entry inhibition, cell reporter; Potency, µM (highest dose often 37.9 µM), most hits filed as inhibitors; 300,000 compounds, 1.2% hits; calls by dose curve; tested in HEK293 cells; also: nearly all actives have a fitted effect of over 50% in size
# VACV Venus inh = inhibitors of vaccinia virus (Venus reporter); Vaccinia virus Venus reporter expression, fluorescence; Potency, µM (highest dose often 36.5 µM), most hits filed as inhibitors; 330,000 compounds, 0.46% hits; AID 720580; calls by dose curve; tested in A549 cells; also: nearly all actives have a fitted effect of over 30% in size
# HCMV inh = human cytomegalovirus inhibition. activity change, negative = inhibition, % at 57.5 µM. HFF cells, HCMV-luciferase reporter, 72 h; stronger effect = lower value. 410,000 compounds, 4.5% hits; in the data active = activity change below about -60%; inconclusive = no clear call, values can overlap the other calls; inactive = above about -39%
#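 Screen run at 2 compound doses on HFFs infected with reporter HCMV, MOI 1 PFU/cell. Luciferase activity from cell lysates at 72 h post infection gave inhibition relative to buffer-only and Salinomycin wells.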
# HCV inh = inhibitors of hepatitis C virus infection | Huh7.5.1 HCVcc-Cre infection, luciferase reporter, 44 h | Potency, µM (doses to about 41.8 µM), actives largely listed as inhibitors | 340,000 compounds, 3.4% hits; active = well fitted inhibition curve with a large enough effect; inconclusive = small, poorly fitted or top-dose-only effect, or another doubt; inactive = no such curve, though single readings can be large or run the other way
#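 Antiviral activity was scored by luciferase reporter output from cells infected with HCVcc-Cre (~0.5 moi) in presence of compound, 44 h infection period, cells seeded 1,000/well 4 h prior.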
# MARV entry inh = inhibitors of Marburg virus binding or cell entry. Marburg virus pseudotyped entry inhibition, cell reporter. Potency, µM (doses to about 37.8 µM), actives largely listed as inhibitors. 300,000 compounds, 1.8% hits; calls by dose curve; tested in HEK293 cells
# Hits are given with their value; – = inactive; ? = inconclusive; · = no result shown; ! = a repeat was not active; [ ] = dose if it differs, or a comment.
SMILES,VACV mCherry inh,Lassa entry inh,VACV Venus inh,HCMV inh,HCV inh,MARV entry inh
CCc1ccc2oc(-c3cc(NC(=O)c4cc(OC)c(OC)c(OC)c4)ccc3O)nc2c1,–,–,–,–,·,·
CCOc1ccccc1NC(=O)CCSc1nc2n[nH]c(C)c2c(=N)n1-c1ccccc1Cl,·,–,·,–,?,?
CC1CCN(S(=O)(=O)c2c[nH]c(=O)[nH]c2=O)CC1,–,–,–,–,10µM,–
CC(C)C[C@@H](CN1CCC[C@@H]1CN1C(=S)NC[C@@H]1Cc1ccccc1)N1C[C@H](Cc2ccc(O)cc2)N(CC2CCCCC2)C1=S,–,·,–,–,·,·
CC(=O)Nc1ccc(N/C=C/C(=O)c2ccc(C)o2)cc1,–,–,–,–,–,?
CC(=O)OC[C@H]1O[C@H](C#Cc2ccc(C)cc2C)C=C[C@H]1OC(C)=O,·,–,·,·,·,–
COc1ccccc1C1CCN(c2cc(O)ccc2[N+](=O)[O-])CC1,–,?,–,-72,–,?
COc1cccc(S(=O)(=O)N2CCN(C(=O)c3ccco3)CC2)c1,–,–,–,-85.5,–,?
CCOC(=O)NC(=O)CSc1nc(C)cc(C)c1C#N,·,–,·,–,–,–
Cc1ccc(S(=O)(=O)Nc2ccc(-c3ccc(N4CCCCCC4)nn3)cc2)cc1C,–,–,–,–,·,·
N#Cc1ccccc1NC(=O)CSc1ncn[nH]1,–,–,–,–,·,·
Cc1ccc(-n2ncc3c(SCC(=O)NNC(=O)C(C)C)ncnc32)cc1,–,–,–,–,–,?
COc1ccc(C(CC(=O)Nc2ccccc2OC)n2cccc2)cc1 (stereo not given),?,–,–,–,–,?
CC(=O)N1CCCc2ccc(NC(=O)c3ccc(OC(C)C)cc3)cc21,–,?,–,-61,·,·
O=C(Nc1nc(-c2ccc(S(=O)(=O)N3CCCCCC3)cc2)cs1)c1cccs1,–,–,–,–,?,?
COc1ccc(-c2nn(-c3ccccc3)cc2/C=N/NC(N)=S)cc1OC,?,?,?,–,11.2µM,?
CCOC(=O)c1sc(NC(=O)c2cccs2)cc1C,·,?,–,–,?,?
CCCn1c(CN(C)Cc2ccccc2)nc2c1c(=O)n(C)c(=O)n2C,·,?,·,-68.1,7.94µM,?
CCOC(=O)c1nnn2c1nc(Nc1cccc(C(F)(F)F)c1)c1ccccc12,–,–,–,-74,–,?
COc1ccccc1-c1cccc([C@@H]2C[C@H]3[C@H](CON3C)CN2Cc2ccccc2)c1,–,·,–,–,8.91µM,·
Cc1ccc(C(=O)COC(=O)CCN2C(=O)C3C4C=CC(C5CC45)C3C2=O)cc1 (stereo not given),–,–,–,?,–,–
COCCNC(=O)C(=O)NCC(c1cccnc1)N1CCN(c2ccccc2OC)CC1 (stereo not given),–,?,–,–,·,·
CCN(CC)CCOC(=O)c1ccc(NC(=O)c2cc3c(s2)-c2ccccc2OC3)cc1,?,·,?,–,·,?
COc1ccccc1N1CCN(C(=O)c2cc3c(C)nc4ccccc4c3o2)CC1,?,11µM,?,-61,6.3µM,?
COc1cccc(OCC(=O)Nc2ccc(OC)c(OC)c2)c1,–,–,–,–,0.631µM,–
SMILES,VACV mCherry inh,Lassa entry inh,VACV Venus inh,HCMV inh,HCV inh,MARV entry inh
Cc1ccc(CN2CCN(Cc3c(C)nn(C(C)C)c3C)CC2CCO)o1 (stereo not given),·,·,·,-98.6,–,·
O=C(c1cc2cc(F)ccc2[nH]1)N(Cc1cccnc1)CC1CCCN(C2CCCCC2)C1 (stereo not given),·,·,·,–,?,·
Cc1coc2cc3oc(=O)c(CC(=O)NCCc4ccccc4)c(C)c3cc12,–,–,–,–,·,–
COc1cc(F)ccc1-c1csc(C(C)(O)c2ccccc2)n1 (stereo not given),–,·,–,–,·,·
c1ccc(-c2ccccc2OCCCN2CCCCC2)cc1,?,16µM,–,–,–,?
C=CC[C@@H]1C=C[C@H](ON=C(C)CCN2CCCc3nc(C)c(C)cc32)[C@H](CO)O1,·,·,·,·,·,–
COc1cccc(/C=N/NC(=O)c2ccc3nc[nH]c3c2)c1O,?,·,–,–,–,·
Cc1ccc(CN2CC(C(=O)N3CCN(c4ccccc4O)CC3)CC2=O)cc1 (stereo not given),–,11µM,–,–,?,–
O=C(CN1CCN(c2cccc(C(F)(F)F)c2)CC1)NCc1ccccc1,–,8.9µM,–,–,–,–
O=C(Nc1cc(Cl)ccc1N1CCOCC1)c1ccc(N2CCCCC2)c([N+](=O)[O-])c1,–,–,–,–,?,–
CCOc1ccc(C(c2c(NC(=O)c3ccccc3)sc(C)c2C)N2CCN(CCO)CC2)cc1 (stereo not given),–,?,–,–,?,8.91µM
COc1cccc(CNC(=O)c2cnn(-c3ncc4c(n3)-c3ccccc3CCC4)c2C)c1OC,–,·,–,·,·,·
CNc1nc(N2CCCN(C)CC2)nc2cc(OC)c(OC)cc12,–,·,–,·,·,·
CCN1CCN(Cc2ccc(NC(=O)c3cc(NC(=O)c4cc5cccc(OC)c5o4)cc(OC)c3)cc2C(F)(F)F)CC1,?,·,13µM!,-102!,–,·
COc1ccc(NC(=O)COc2ccccc2C(=O)Nc2ccccc2)cc1,–,·,–,·,·,·
O=[N+]([O-])c1cc(S(=O)(=O)NCCCN2CCOCC2)ccc1Cl,–,?,–,–,10µM,?
COc1ccc(OCCNC(=O)c2ccccc2OCC(=O)Nc2ccc(NC(C)=O)cc2)cc1,–,?,–,–,?,7.08µM
Nc1nc(CSc2n[nH]c(-c3ccccc3)n2)nc(Nc2ccccc2)n1,?,?,–,–,3.2µM,?
COc1cccc(Cn2c(NCc3cccnc3)nc3c2c(=O)n(C)c(=O)n3C)c1,4.5µM,?,?,–,–,?
COc1ccc(Cl)cc1NC(=O)Nc1cccc([N+](=O)[O-])c1C,–[1.46 µM],?,–,–,15.8µM,?
O=C(NCc1ccccc1F)C1CCCN(S(=O)(=O)c2ccc(-n3cnnn3)cc2)C1 (stereo not given),–,–,–,-77,–,–
Cc1ccc2[nH]c(C(=O)NCc3nc(-c4cccc(NC(=O)c5cc(C)oc5C)c4)oc3C)cc2c1,–,·,–,·,·,·
CCN(CC)S(=O)(=O)c1ccc(NC(=S)NC(=O)C2CCC2)cc1,–,–,–,–,–,?
Cc1cccc(CNc2ncnc3ccc(-c4ccc5c(c4)OCCO5)cc23)c1,·,·,·,-89,·,·
Cc1cccc(-c2noc(-c3cccnc3NCc3ccc(Cl)cc3)n2)c1,–,–,–,–,·,–
CCOc1cc(S(=O)(=O)Nc2ccc(CC)cc2)ccc1Cl,·,–,·,–,–,–
CSc1ccc(NC(=O)Nc2cc(C)ccn2)cc1,–,7.1µM,–,–,–,7.1µM
O=C(Nc1ccc(Cl)c([N+](=O)[O-])c1)c1ccc(NCCCN2CCOCC2)c([N+](=O)[O-])c1,·,–,·,–,2.24µM,6.51µM
COc1ccccc1C(=O)Nc1nc(-c2ccc3c(c2)OCCO3)cs1,–,·,–,-63,–,·

# Screening data as filed in PubChem BioAssay.
